This is an account of results in the supplement of paper PMC9262897, “Low-cost anti-mycobacterial drug discovery using engineered E. coli” (Nature Communications, 2022).

Molecules are shown by their SMILES. Structures can show the parent of a compound that is named as a salt. ± gives the standard deviation of the averaged measurements.

Holding throughout (test): growth (OD600 after 10 h); higher = more growth (less inhibition)
In test [1] the test system is E. coli TESEC Alr+ wild-type control. The following applies: compound 0.1 mM; raw OD600 reference: median of DMSO wells 0.241, cell-free background 0.041. As for the experimental part: (§1)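 TESEC Mtb Alr E. coli, or the Alr+ wild-type control, in 384-well plates with Prestwick library compounds at 0.1 mM and 1% DMSO, across arabinose induction levels of 1E3 to 1E7 nM. Growth is read as OD600 after 10 h at 37 °C in triplicate biological replicates.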

The subject of test [2] is E. coli TESEC Mtb Alr. The conditions noted are these: compound 0.1 mM. As to the method: as §1
In test [3] the test system is E. coli TESEC Mtb Asd. The following applies: compound 0.1 mM. As for the experimental part:
(§2)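 TESEC E. coli strains in which the native enzyme is deleted and replaced by arabinose-inducible Mtb Asd, DapB, CysH or TrpD, each grown in its selective medium. Strains were screened against the Prestwick library at 0.1 mM and 1% DMSO in 384-well format at low and high arabinose induction. Growth is read as OD600 after 10 h in triplicate.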

The test system of test [4] is E. coli TESEC Mtb DapB. The conditions noted are these: compound 0.1 mM. As to the method:
as §2

The test system of test [5] is E. coli TESEC Mtb Alr. The following applies: compound 0.1 mM. As for the experimental part:
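TESEC Mtb Alr E. coli (ΔaraC ΔtolC ΔentC Δalr ΔdadX, arabinose-inducible Mtb Alr) or the Alr+ wild-type control strain, grown in defined M9-fructose medium without D-alanine in 96-well plates with Prestwick library compounds at 0.1 mM and 1% DMSO. Low Alr induction is 0.1 µM arabinose and high induction is 10 mM arabinose.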
The source holds these as a separate data set.

Setting [6] is: arabinose 1000 nM, raw OD600 reference: median of DMSO wells 0.294, cell-free background 0.041.
Where [7] appears, read: arabinose 10000 nM, raw OD600 reference: median of DMSO wells 0.264, cell-free background 0.041.
[8] abbreviates: arabinose 100000 nM, raw OD600 reference: median of DMSO wells 0.201, cell-free background 0.041.
[9] abbreviates: arabinose 1000000 nM, raw OD600 reference: median of DMSO wells 0.193, cell-free background 0.041.
The mark [10] stands for this setting: arabinose 10000000 nM, raw OD600 reference: median of DMSO wells 0.146, cell-free background 0.041.
[11] abbreviates: arabinose induction (level): High, raw OD600 reference: median of DMSO wells 0.331, cell-free background 0.041.
[12] abbreviates: arabinose induction (level): Low, raw OD600 reference: median of DMSO wells 0.417, cell-free background 0.041.
The mark [13] stands for this setting: arabinose induction (level): High, raw OD600 reference: median of DMSO wells […], cell-free background 0.041.
Setting [14] is: arabinose induction (level): Low, raw OD600 reference: median of DMSO wells 0.227, cell-free background 0.041.
[15] abbreviates: arabinose 100 nM, raw OD600 reference: median of DMSO wells 0.413, cell-free background 0.052.
The mark [16] stands for this setting: arabinose 10000000 nM, raw OD600 reference: median of DMSO wells […], cell-free background 0.052.

Consider `CC(C)CC(N(C)C)C1(c2ccc(Cl)cc2)CCC1` (configuration not stated) [Sibutramine HCl], for which the growth in test [1] came to 0.198 ± 0.0063; in test [2] (setting [6]), 0.264 ± 0.0096; in test [2] (setting [7]), 0.269 ± 0.0079; in test [2] (setting [8]), 0.193 ± 0.032; in test [2] (setting [9]), 0.131 ± 0.0058; in test [2] (setting [10]) it was 0.137 ± 0.0051. The growth in test [3] (setting [11]) came out at 0.213 ± 0.043; in test [3] (setting [12]), 0.37 ± 0.098; in test [4] (setting [13]) it was 0.161 ± 0.014; in test [4] (setting [14]), 0.185 ± 0.012; in test [5] (setting [15]) it was 0.414 ± 0.0078; in test [5] (setting [16]), 0.35 ± 0.014.

Take `CC[C@@H](CO)NC(=O)[C@@H]1C=C2c3cccc4[nH]cc(c34)C[C@H]2N(C)C1` [Methylergometrine maleate]: the growth came to 0.227 ± 0.0031 in test [1]; 0.262 ± 0.0081 in test [2] (setting [6]); 0.207 ± 0.0073 in test [2] (setting [7]); 0.279 ± 0.0098 in test [2] (setting [8]); 0.119 ± 0.0017 in test [2] (setting [9]); 0.178 ± 0.0023 in test [2] (setting [10]). Also, the growth was 0.228 ± 0.051 in test [3] (setting [11]); 0.267 ± 0.069 in test [3] (setting [12]); 0.129 ± 0.028 in test [4] (setting [13]); 0.156 ± 0.057 in test [4] (setting [14]); 0.4 ± 0.0081 in test [5] (setting [15]); 0.359 ± 0.0099 in test [5] (setting [16]).

Regarding `C[C@@H]1C[C@@H]([C@H](O)CC2CC(=O)NC(=O)C2)C(=O)[C@@H](C)C1` [Cycloheximide], the growth in test [1] amounted to 0.25 ± 0.014; in test [2] (setting [6]), 0.314 ± 0.018; in test [2] (setting [7]), 0.268 ± 0.006; in test [2] (setting [8]), 0.195 ± 0.009; in test [2] (setting [9]), 0.186 ± 0.011; in test [2] (setting [10]), 0.157 ± 0.0081. Besides, the growth in test [3] (setting [11]) stood at 0.469 ± 0.0092; in test [3] (setting [12]), 0.443 ± 0.042; in test [4] (setting [13]), 0.231 ± 0.031; in test [4] (setting [14]), 0.258 ± 0.027; in test [5] (setting [15]), 0.394 ± 0.033; in test [5] (setting [16]), 0.33 ± 0.013.

Take `C=CCC1(CC(C)C)C(=O)NC(=O)NC1=O` [Butalbital]: the growth in test [1] was determined as 0.2428 ± 0.002; in test [2] (setting [6]) it was 0.282 ± 0.011; in test [2] (setting [7]), 0.276 ± 0.0052; in test [2] (setting [8]) it was 0.198 ± 0.012; in test [2] (setting [9]), 0.211 ± 0.0091; in test [2] (setting [10]) it was 0.149 ± 0.0019. In addition, the growth in test [3] (setting [11]) came out at 0.407 ± 0.1; in test [3] (setting [12]), 0.3 ± 0.074; in test [4] (setting [13]), 0.218 ± 0.021; in test [4] (setting [14]) it was 0.24 ± 0.015; in test [5] (setting [15]) it was 0.395 ± 0.0067; in test [5] (setting [16]), 0.37 ± 0.0073.

With `C[C@]12CC[C@H](O)C[C@H]1CC[C@@H]1[C@@H]2CC[C@]2(C)[C@@H](C3=CC(=O)OC3)CC[C@]12O` [Digitoxigenin], the growth in test [1] turned out to be 0.147 ± 0.0028; in test [2] (setting [6]), 0.197 ± 0.0049; in test [2] (setting [7]) it was 0.251 ± 0.0094; in test [2] (setting [8]), 0.117 ± 0.0044; in test [2] (setting [9]), 0.0923 ± 0.0033; in test [2] (setting [10]), 0.126 ± 0.0021. Further, the growth in test [3] (setting [11]) is 0.154 ± 0.0042; in test [3] (setting [12]), 0.289 ± 0.096; in test [4] (setting [13]), 0.165 ± 0.0087; in test [4] (setting [14]), 0.171 ± 0.003; in test [5] (setting [15]) it was 0.41 ± 0.0093; in test [5] (setting [16]), 0.227 ± 0.01.

On to `c1ccc2c(c1)Nc1ccccc1S2` [Phenothiazine], for which the growth in test [1] is 0.157 ± 0.0061; in test [2] (setting [6]), 0.215 ± 0.0099; in test [2] (setting [7]), 0.265 ± 0.011; in test [2] (setting [8]), 0.209 ± 0.015; in test [2] (setting [9]), 0.198 ± 0.013; in test [2] (setting [10]), 0.201 ± 0.0046. Further, the growth in test [3] (setting [11]) is 0.377 ± 0.076; in test [3] (setting [12]) it was 0.177 ± 0.014; in test [4] (setting [13]), 0.209 ± 0.034; in test [4] (setting [14]), 0.236 ± 0.03; in test [5] (setting [15]), 0.415 ± 0.0099; in test [5] (setting [16]), 0.344 ± 0.021.
